SF1 inhibitor = inhibitors of human nuclear receptor SF-1. CHO-K1 Gal4-SF-1 LBD luciferase reporter. inhibition, % at 10 µM. 0.55% of 65,000 active. AID 525;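 active = inhibition above the mean inhibition of all tested compounds plus 3 SD, cut at about 48% in these data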;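 also: 0% = SF-1 transfected cells with DMSO and 100% = mock-transfected cells lacking SF-1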
Target sequence (Q13285 whole entry, looked up, the tested form may be a part): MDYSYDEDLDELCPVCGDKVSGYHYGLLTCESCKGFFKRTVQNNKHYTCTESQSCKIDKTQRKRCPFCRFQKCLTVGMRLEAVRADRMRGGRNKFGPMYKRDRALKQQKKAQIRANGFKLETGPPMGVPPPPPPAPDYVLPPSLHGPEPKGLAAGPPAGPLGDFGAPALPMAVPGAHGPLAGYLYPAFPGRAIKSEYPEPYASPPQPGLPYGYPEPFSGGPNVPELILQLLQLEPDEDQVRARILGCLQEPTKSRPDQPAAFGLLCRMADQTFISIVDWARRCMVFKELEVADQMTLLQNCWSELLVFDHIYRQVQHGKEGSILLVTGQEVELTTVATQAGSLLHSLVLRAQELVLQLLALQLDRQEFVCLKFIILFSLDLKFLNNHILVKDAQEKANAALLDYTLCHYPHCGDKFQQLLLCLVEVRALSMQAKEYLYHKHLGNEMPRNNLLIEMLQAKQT
Numbers without * were called inactive. The entries come from a sample that favours hits as a whole.

SMILES	SF1 inhibitor
Cn1c(=O)c2c(nc(NCc3ccco3)n2C/C=C/c2ccccc2)n(C)c1=O	53.1*
O=C(c1ccc(Cl)cc1)N1CCCCC(Sc2nnc(-c3ccc4c(c3)OCO4)o2)C1=O (centres undefined)	89.2*
COC(=O)c1nn(-c2ccc(-c3ccccc3)cc2)cc1O	56.2*
CCOC(=O)c1snc(C(=O)NC2CCCCC2)c1N	-105.9
COCCCn1c(SCC(=O)Nc2ccc3c(c2)OCCO3)nnc1-c1ccoc1C	-15.2
CC(=O)C1=C(c2ccccc2)NC(=O)NC1c1ccccc1OCC#N (centres undefined)	6.2
CC(C)n1nc(C(=O)NCCc2ccc(S(N)(=O)=O)cc2)c2ccccc2c1=O	-7.1
COC(=O)C1=C(N)N(c2ccc(F)cc2)C2=C(C(=O)CCC2)C1c1ccc2c(c1)OCO2 (centres undefined)	13.1
Cc1nn(-c2nc3ccccc3s2)c(N)c1-c1ccccc1	-60.0
CC(=O)Nc1ccc(SCC(=O)c2cc(C)n(Cc3cccs3)c2C)cc1	58.1*
C=CCc1c(C)nc(SC)nc1Nc1ccc(C(C)=O)cc1	-14.2
Cc1cc(C)nc(Nc2nc(=O)c3ccccc3s2)n1	-30.8
CCC(NC(=O)Nc1ncccc1C)(C(F)(F)F)C(F)(F)F	-7.4
COc1ccc(-n2ncc3c(N4CCCCC4)ncnc32)cc1	83.9*
COc1ccc(CC(=O)Nc2cccc(-c3nnc(-c4cccc(C)c4)o3)c2)cc1OC	93.3*
O=C(COc1ccccc1)Nc1ccc(-c2nnc(-c3ccco3)o2)cc1	-65.7
O=C(Nc1nsc(-c2ccccc2)n1)c1cccs1	-77.0
COC(=O)c1ccc(CSc2nnnn2-c2ccccc2)o1	5.7
O=S(=O)(NCCc1cn2ccccc2n1)c1cccs1	-18.5
COc1ccc(-c2cc(C(F)(F)F)nc(SCC(=O)Nc3cc(C)on3)n2)cc1OC	22.8
COc1ccc(OC)c(NC(=O)CSc2nnnn2-c2ccc3c(c2)OCO3)c1	90.9*
CCOC(=O)N1CCC(NC(=O)c2cccnc2SC)CC1	-1.5
Cn1nc(C(C)(C)C)cc1C(=O)NCc1ccc(N2CCCC2=O)cc1	69.4*
COc1cccc(C(=O)N2CCN(CCCc3ccccc3)CC2)c1OC	12.5
CCOC(=O)N1CCN(C(=O)c2ccc3c(SCC(=O)O)c4c(nc3c2)CCC4)CC1	10.0
SMILES	SF1 inhibitor
Cn1nc(CC(=O)Nc2ccc3c(c2)OCCO3)c2ccccc2c1=O	62.4*
Cc1ccc(-c2nc(Nc3ccccc3)n[nH]2)cc1	-64.5
Cn1c(N2CCN(C(=O)NCc3ccccc3)CC2)nc2ccccc21	8.0
Clc1ccc(-n2ncc3c(N4CCCCCC4)ncnc32)cc1	76.2*
O=c1cc(N2CCC(Cc3ccccc3)CC2)[nH]c(=O)n1C1CCCCC1	-2.7
COc1ccccc1CN(Cc1cc2cc(C)cc(C)c2[nH]c1=O)Cc1nnnn1CC1CCCO1 (centres undefined)	-49.2
Cc1c(NC(=O)Cn2nc(C(F)(F)F)c3c2CCCC3)c(=O)n(-c2ccccc2)n1C	-4.1
Cc1noc(C)c1CSc1nc2ccccc2s1	-18.7
Nc1ccc(-c2nc3c(Cl)cc(N)cc3[nH]2)cc1	55.2*
O=c1c2ccccc2nc2sc3ccccc3n12	-56.8
ClC(Br)=C(n1cnc2ccccc21)n1cnc2ccccc21	10.1
CCOC(=O)C1CCN(Cc2ccc(O)c3ncccc23)CC1	76.9*
COc1ccc(N2CCN(C(=O)CN3C(=O)C4CC=CCC4C3=O)CC2)cc1 (centres undefined)	-3.7
CCOC(=O)C1CCCN(c2ncnc3c2cnn3-c2ccc(OC)cc2)C1 (centres undefined)	-58.0
CC(=O)Nc1ccccc1OCC(=O)c1cc(C)n(Cc2cccs2)c1C	70.1*
O=C(CCc1ccccc1)Nc1ccc(Cl)cn1	-60.5
CCOC(=O)c1c(C)[nH]c(C(=O)Nc2ccc3c(c2)OCO3)c1C	-132.1
O=C(CN(Cc1ccco1)C(=O)CNS(=O)(=O)c1ccc(F)cc1)NCCc1ccccc1	-1.7
CCCC1C(c2ccc(OC)cc2)C(C#N)(C#N)C2(C#N)CC1(N)NC2=O (centres undefined)	-8.0
Cn1cnnc1SCc1ccc(-c2ccc(Br)cc2)o1	5.4
Cc1nnc(NC(=O)c2ccc(S(=O)(=O)N(C)Cc3ccccc3)cc2)o1	22.2
O=c1c2ccccc2nnn1CSc1ccc2c(c1)OCCO2	-77.3
COCCn1c(C)cc(C(=O)COC(=O)c2ccc3ncsc3c2)c1C	-52.3
O=C(CN1C(=O)NC2(CCCCCC2)C1=O)c1ccc2c(c1)OCCO2	-88.7
CCC(C(=O)N1CCc2ccccc2C1)n1nc(C)n2c(cc3occc32)c1=O (centres undefined)	18.5
SMILES	SF1 inhibitor
COc1cccc(CC(NC(C)=O)C(=O)NC2CCN(c3c4c(nc5ncnn35)CCC4)CC2)c1 (centres undefined)	-71.8
Cc1cc(C)n(-c2cc(-n3nc(C)cc3C)ncn2)n1	20.3
Cn1nc(C(=O)NCC2CCCO2)c2ccccc2c1=O (centres undefined)	5.9
COc1ccc(NS(=O)(=O)c2ccc(OC)c3ccccc23)cn1	12.3
Cc1cc(C(=O)CSc2nc3ccccc3[nH]2)c(C)n1C	-61.0
CCC1CCCCN1CCCNC(=O)CNC(=O)Cn1ccc2ccccc2c1=O (centres undefined)	4.7
COC(=O)c1ccc(CSc2nc3c(cnn3-c3ccccc3)c(=O)[nH]2)o1	-0.2
COc1ccccc1N(C(=O)CNS(=O)(=O)c1ccccc1)C(C(=O)NCc1ccco1)C(C)C (centres undefined)	-4.6
CN(Cc1ccccc1)C(=O)CCNS(=O)(=O)c1ccc2c(c1)oc(=O)n2C	6.9
COc1ccc2nc(N3CCCCC3)c(C#N)cc2c1	-50.0
COCCn1c(C)cc(C(=O)CSc2nnc(C)s2)c1C	68.0*
CS(=O)(=O)N(CC(=O)NCc1ccncc1)c1cc(Cl)cc(Cl)c1	14.0
CCn1c(CC(=O)Nc2ccc(C)cc2)nnc1SCC(=O)NCc1ccccc1	8.9
CCOc1ccccc1N(CC(=O)Nc1ccc(C)cc1)S(C)(=O)=O	1.7
CCOC(=O)c1sc(Nc2nc3c(OC)cccc3s2)nc1C	-64.1
CCCn1c(C)cc(C(=O)CN2C(=O)c3ccccc3C2=O)c1C	-65.1
CC(C)OC(=O)CSc1nnnn1-c1ccc2c(c1)OCCO2	-69.0
CN=c1scc(C)n1/N=C/c1ccc(O)cc1O	51.8*
COc1ccccc1-c1nc2n(n1)C(c1cccs1)C(C(=O)Nc1cccnc1)=C(C)N2 (centres undefined)	-2.2
O=C(Nc1nc(-c2nc3ccccc3s2)cs1)C1COc2ccccc2O1 (centres undefined)	-54.8
CC(=O)c1sc(Nc2nc3ccc(F)cc3s2)nc1C	-52.9
O=C(Nc1ccc(F)c(F)c1)c1ccc2c(c1)OCO2	-66.2
Fc1ccc(OCc2nn3cnnc3s2)cc1	12.5
O=S(=O)(NCc1csc(-c2ccccc2)n1)c1ccc(Cl)s1	11.7
CCc1ccc2oc(-c3cc(N=Cc4cccc(OC)c4O)ccc3O)nc2c1	50.6*
COCCn1c(SCc2nc3ccccc3s2)nc2ccccc21	-50.3
O=C(CSc1cccc2cccnc12)NCc1ccco1	12.3
CCn1cc(Br)c(C(=O)Nc2cccc(SC)c2)n1	-50.3
COc1ccc(C(=O)Nc2nc3ccccc3[nH]2)cc1OC	-50.2
COc1cc2c(cc1OC)C(C)N(C(=O)C1COc3ccccc3O1)CC2 (centres undefined)	7.1

Bioassay records (PubChem)
